TPT1 inh – blocks Candida albicans tRNA 2'-phosphotransferase; AID 1962; inhibition, % at 5 µM; recombinant caTPT1, FP RNA substrate dephosphorylation; actives 0.81% (n = 300,000);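 active = inhibition above the mean of all tested compounds plus 3 SD, set per screening campaign, cut at about 24% in these data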;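 also: plate controls were DMSO alone for no effect and ferristatin control at 100 nM for full effect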
CRFR2-BP antag – CRF-BP/CRF-R2 complex antagonism. HEK293 CRF-R2/CRF-BP, CRF-induced calcium fluorescence. inhibition, % at 11.8 µM. AID 588475. actives 0.59% (n = 350,000);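 active = inhibition of the ligand-induced calcium signal above about 50% at the single tested concentration, limit read from the data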
CRFBP-R2 agonist – CRF-BP/CRF-R2 complex agonism; HEK293 CRF-R2/CRF-BP, calcium dye fluorescence (FLIPR); percent of saturating CRF peptide response; activation, % at 13.2 µM; actives 0.46% (n = 350,000); AID 588473;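 active = activation of at least 50%, plus an integration ratio under a set limit after plate pattern correction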;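 also: plate controls were neutral control wells without compound for no effect and CRF at EC100 for full effect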
IDE cell activ – activators of human insulin-degrading enzyme in cells. HEK cells, FAbeta-B cleavage, fluorescence polarization; 0% vehicle, 100% cell-free pure enzyme wells. activation, % at 5.96 µM. actives 0.073% (n = 340,000). AID 493087;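 active = activation above the mean of all tested compounds plus 3 SD, set per screening campaign, cut at about 17% in these data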
Myeloid diff MLP – myeloid differentiation induction; calls only at 10 µM; actives 1% (n = 360,000); ER-HoxA9 myeloid progenitors, lysozyme-GFP differentiation, flow cytometry; AID 624256;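 active = normalized GFP-positive differentiation at or above the plate's own cutoff, the solvent-only control mean plus 3 SD; inconclusive = no clear call, values can overlap the other calls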;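 also: cells exposed to compound for four days before flow analysis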
IDE inh – inhibitors of human insulin-degrading enzyme in cells | P14735 | HEK cells, FAbetaB cleavage, fluorescence polarization | inhibition, % at 5.59 µM | actives 0.41% (n = 320,000) | AID 434962;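 active = percent inhibition above the average of all tested compounds plus 3 SD, set per screening campaign, cut at about 16% in these data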;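 also: IDE supplied by intact live HEK cells; FP after avidin binding of uncleaved biotin substrate so inhibition keeps polarization high; 0% = DMSO wells and 100% = 60 µM reference IDE inhibitor Ii1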
* marks the source's active call; other numbers are inactive results; i = inactive; ? = inconclusive; . = no result shown; + = active, no number. Shown are actives, neighbours in structure and some others; about 2.6% of the full set was active somewhere.

SMILES	TPT1 inh	CRFR2-BP antag	CRFBP-R2 agonist	IDE cell activ	Myeloid diff MLP	IDE inh
Cc1ccc(C(=O)Nc2nnc(-c3ccco3)o2)cc1C	-4	51*	1	7	i	1
C/C(CC(=O)Nc1ccc2c(c1)OCCO2)=N\NC(=O)COc1ccccc1C	-2	-9	1	0	i	7
CCN(CC)c1ccc(/C=N/NC(=O)Nc2ccccc2)cc1	0	-33	-3	-8	i	-1
COc1ccc(OC)c(NC(=O)CN(c2ccc(C)cc2)S(=O)(=O)c2c(C)noc2C)c1	-2	7	-1	5	i	-6
Nc1ncnc(NNC(=O)CNC(=O)c2c(F)cccc2Cl)c1[N+](=O)[O-]	-1	101*	3	10	i	-3
O=C1S/C(=C\c2ccc(O)c([N+](=O)[O-])c2)C(=O)N1Cc1cccc([N+](=O)[O-])c1	-3	92*	5	.	i	-1
O=C(NCc1ccc(N2CCCC2=O)cc1)c1cc(COc2c(F)cccc2F)on1	1	-11	2	-2	?	2
Cc1nc(C)c(C(=O)OCC(=O)Nc2ccccc2SCC#N)s1	.	-4	12	-2	+	2
CCOc1ccc(OCCSc2nc(N)cc(=O)[nH]2)cc1	-3	59*	2	-2	i	2
CCC(=O)Nc1ccccc1Sc1ncnc2scc(-c3ccccc3)c12	1	12	-1	-3	i	11
COc1ccc(NC(=O)c2c(-c3ccccc3)noc2C)c(OC)c1	-3	-10	-1	7	i	6
COc1ccccc1NC(=O)CN1CCN(c2ccccc2F)CC1	-3	6	-2	2	i	2
COc1ccccc1-c1ccc(SCc2cccc(F)c2)nn1	2	53*	0	-12	i	7
CC(/C=N/NC(=O)CSc1nc(C)cc(C)n1)=C\c1ccccc1	22	-14	27	3	i	11
COc1cccc(N/C(N)=N/c2nc(CSc3ccccn3)cc(=O)[nH]2)c1	-2	.	.	.	.	-3
Cc1cc([N+](=O)[O-])ccc1NCc1ccco1	-2	59*	0	6	i	-2
O=C(CN1C(=O)CSc2ccc(S(=O)(=O)N3CCOCC3)cc21)NCCCN1CCc2ccccc2C1	-3	-3	-1	1	i	4
C#CCOCCOCCOCCNc1nc(N2CCN(C(=O)[C@H]([C@@H](C)CC)n3cc([C@@H](N)CO)nn3)CC2)nc(N2CCN(C(=O)[C@H]([C@@H](C)CC)n3cc([C@@H](N)Cc4ccc(O)cc4)nn3)CC2)n1	2	4	0	5	i	-5
O=C(Nc1ccccc1)Nc1ccc(O)c2ccccc12	-2	70*	0	.	.	4
CCCCN=c1scc(-c2ccc3c(c2)NC(=O)CO3)n1N=C1CCCC1	10	-13	1	-1	i	1
Cc1sc2nc3ccc(NCc4ccco4)nn3c(=O)c2c1C	-16	5	-4	-1	+	3
O=C(N/N=C/c1ccccc1)c1ccc2c(c1)OCO2	-1	18	1	4	i	6
COc1cccc(CNC(=O)CN2C(=O)CSc3ccc(S(=O)(=O)N4CCCC4)cc32)c1	-1	0	-3	1	i	1
CCCC/C=C/C(NC(=O)c1ccc(-c2ccccc2)cc1)c1ccccc1 (centres undefined)	-1	-5	3	0	i	1
CCOc1ccc(NS(=O)(=O)c2ccc(C(=O)NCC3(N(C)C)CCCCC3)cc2)cc1	-3	-31	51*	5	i	1
SMILES	TPT1 inh	CRFR2-BP antag	CRFBP-R2 agonist	IDE cell activ	Myeloid diff MLP	IDE inh
C[C@@H](c1ccccc1)N1C[C@H](COCc2ccccc2)Oc2cc(N3CC[C@@H](O)C3)ccc2S1(=O)=O	.	.	.	.	+	.
CC(C)(C)NC(=O)NC(=O)CN1CCCc2ccccc21	18	-33	1	9	+	9
COc1ccc(-n2nc(C(=O)c3cccs3)cc(-c3nc4ccccc4[nH]3)c2=N)cc1	1	0	15	0	+	1
CC1(C)CC(NCCC(c2ccccc2)c2ccco2)CCO1 (centres undefined)	-2	97*	0	4	i	-4
Cc1ccccc1S(=O)(=O)Cc1ccc(C(=O)N2CC(C)CC(C)C2)o1 (centres undefined)	-6	4	0	6	i	3
CC(=O)Nc1ccc(SCCN2CC[C@@H](C)CCC2=O)cc1	.	12	0	1	i	4
O=c1cc(-c2ccccc2Cl)oc2c(NS(=O)(=O)c3cc(Cl)cc(Cl)c3O)ccc(O)c12	2	4	81*	5	i	-7
Cc1csc(Nc2nc(N)c(C(=O)Nc3cc(Cl)ccc3F)o2)n1	-2	-2	0	-1	i	-1
CCOc1cccc(C(=O)N(Cc2ccco2)C2CCS(=O)(=O)C2)c1 (centres undefined)	-2	2	-1	5	i	-1
O=C(CNC(=O)c1ccccc1F)NNC(=O)c1ccccc1O	1	4	1	2	+	4
C/C(=N\NC(=O)c1cc2ccccc2cc1O)c1ccc2c(c1)OCO2	0	6	0	5	i	1
CC(C)C[C@H]1CN(CCCC[C@H]2CNC(=O)C(=O)N2CCC2CCCCC2)C(=O)C(=O)N1CCc1ccccc1	.	.	.	.	i	.
CCOc1ccc2oc(C(=O)N(CCOC)c3c(N)n(CC(C)C)c(=O)[nH]c3=O)c(C)c2c1	.	1	-3	1	i	-1
CCN(C(=O)COC(=O)c1cc(S(=O)(=O)N(C)C)ccc1Cl)C1CCS(=O)(=O)C1 (centres undefined)	2	-2	4	5	i	-11
COc1ccc(S(=O)(=O)N(C)CC(=O)N2CCC(C(N)=O)CC2)cc1Cl	0	-2	-1	1	i	5
CC(=O)Nc1ccc(NC(=O)CSCCc2ccccn2)cc1	1	5	-2	-6	i	3
CC(OC(=O)CC1CC2CCC1C2)C(=O)Nc1cccc(S(=O)(=O)N2CCOCC2)c1 (centres undefined)	-1	3	-1	18*	i	7
C=C1C(C(=O)Nc2ccccc2)C1C(=O)Nc1ccccc1 (centres undefined)	-1	59*	0	3	i	-10
Cc1ccc(CNC(=O)CN(c2ccc(C)cc2)S(=O)(=O)c2c(C)nn(C)c2C)cc1	1	83*	-1	5	i	4
Cc1nn(C)c(Oc2ccc(Cl)cc2)c1C(=O)O	-3	61*	-1	1	i	4
CCN(C(=O)C1CCN(S(=O)(=O)c2ccc3c(c2)oc(=O)n3C)CC1)c1cccc(C)c1	-2	4	-1	-4	+	2
CSCC[C@H](NC(=O)Cc1ccc(Cl)cc1)C(=O)N1CCC2(CC1)NCCc1[nH]cnc12	0	-4	0	3	+	1
CCOC(=O)c1c(CSC(=N)N)n(-c2ccc(C)cc2)c2cc(Br)c(OC(C)=O)cc12	-7	-100	15	18*	i	2
